The list is not random: actives were taken first. Their share in the collection is about 3%.
Rv3671c inh: inhibitors of M. tuberculosis serine protease Rv3671c; AID 2606; inhibition, % at 5.96 µM; 320,000 compounds, 0.048% hits; in the data active = inhibition above about 38%;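 also: extracellular domain of Rv3671c used as enzyme; 0% = enzyme with DMSO and 100% = no enzyme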
FadD28 binding: M. tuberculosis FadD28 bisubstrate binding inhibition; inhibition, % at 12.5 µM; 360,000 compounds, 0.22% hits; FadD28 bisubstrate probe binding, fluorescence polarization; in the data active = inhibition above about 8.5%, passing the limit was not always enough
Mtb BioA inh: inhibitors of Mycobacterium tuberculosis BioA enzyme; purified M. tuberculosis BioA enzyme, plate reader; inhibition, % at 9.99 µM; 360,000 compounds, 0.096% hits; AID 602481; in the data active = inhibition above about 40%
Mtb FBA inh: Mtb fructose-bisphosphate aldolase inhibition; AID 588726; P9WQA3; 360,000 compounds, 2.3% hits; purified M. tuberculosis FBA, fluorescence read-out; inhibition, % at 1 µM;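 also: 0% = vehicle and 100% = reference inhibitor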
Target sequence (P9WQA3 whole entry, looked up): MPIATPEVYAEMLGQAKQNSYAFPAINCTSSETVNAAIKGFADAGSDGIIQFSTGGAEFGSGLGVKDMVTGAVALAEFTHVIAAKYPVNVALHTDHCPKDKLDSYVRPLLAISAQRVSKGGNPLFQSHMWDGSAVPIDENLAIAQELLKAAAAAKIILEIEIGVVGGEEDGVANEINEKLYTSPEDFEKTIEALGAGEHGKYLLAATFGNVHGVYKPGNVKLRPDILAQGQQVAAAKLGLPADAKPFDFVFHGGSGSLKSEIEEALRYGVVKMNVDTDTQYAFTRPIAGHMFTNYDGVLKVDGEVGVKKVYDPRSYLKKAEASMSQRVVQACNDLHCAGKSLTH
GDH-TPI counter-1: GDH-TPI coupled enzyme inhibition counter-screen; GDH-TPI coupled enzyme counterscreen, NADH absorbance; inhibition, % at 4.8 µM; 360,000 compounds, 1.2% hits; AID 588335; in the data active = inhibition above about 30%;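 also: 0% = DMSO wells and 100% = wells lacking the enzyme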
Mtb FBA confirm: Mtb FBA inhibition, confirmed; shares compounds with Mtb FBA inh; purified M. tuberculosis FBA, fluorescence read-out; inhibition, % at 1 µM; 5,600 compounds, 78% hits;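 also: 0% = vehicle wells and 100% = reference inhibitor wells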
GDH-TPI counter-2: GDH-TPI inhibition counter-screen for FBA inhibitors | AID 652141 | inhibition, % at 1 µM | shares compounds with Mtb FBA inh | 5,600 compounds, 81% hits | GDH-TPI coupled enzyme counterscreen, fluorescence; in the data active = inhibition above about 10%
GDH-TPI dose: counter-screen for M. tuberculosis FBA inhibitors: GDH-TPI dose response. 170 compounds, 79% hits. shares compounds with Mtb FBA inh. IC50, µM. GDH-TPI coupled enzyme assay, fluorescence, artifact counterscreen; call rule not given here
The depositor's hits bear a star; . = no result given; + = active, no number. Rule as the data show it, unless noted: active = inhibition above about 27%; inactive = the rest.

SMILES	Rv3671c inh	FadD28 binding	Mtb BioA inh	Mtb FBA inh	GDH-TPI counter-1	Mtb FBA confirm	GDH-TPI counter-2	others
Cc1noc(C)c1NC(=O)N(C)C[C@@H]1Oc2ccc(NS(=O)(=O)c3ccc(F)cc3)cc2CC(=O)N([C@H](C)CO)C[C@H]1C	.	.	-3	.	.	.	.
CCCNC(=O)Nc1ccc2c(c1)C(=O)N(C)C[C@H](OC)[C@@H](C)CN(C(=O)CC)[C@H](C)CO2	.	.	-1	.	.	.	.
Cc1cc(F)ccc1NCC(=O)Nc1ccccc1Br	-2	-1	0	50*	2	47*	39*
Cc1cnc(N)c2c(=O)oc3ccccc3c12	8	0	1	61*	0	+	+
COC(=O)c1ccc(-c2nc(CN3CCC(C(=O)N4CCOCC4)CC3)c(C)o2)cc1	-8	-5	-2	48*	-3	47*	37*
Cc1ccc(-c2ccc3c(c2)O[C@@H](CN(C)C(=O)Nc2ccc(F)cc2)[C@H](C)CN([C@@H](C)CO)S3(=O)=O)cc1	.	.	-1	.	.	.	.
Nc1c(C(=O)Nc2nc3ccccc3s2)sc2nc(-c3cccs3)ccc12	0	-3	-3	52*	35*	123*	114*
CCCc1nc2ccc(C)cn2c1Cc1cccc(F)c1	.	-7	2	28*	.	43*	31*
O=C(Nc1cccc(F)c1)N1CCCCN2[C@H](C1)[C@H](c1ccc(C#CC3CC3)cc1)[C@@H]2CO	.	.	3	.	.	.	.
Nc1c(-c2ccccc2)nc(Cl)nc1-c1ccccc1	-1	1	-1	43*	12	-3	-2
CC1(C)CC(N2CCCC2)=CC(=[N+]2CCCC2)C1	5	-1	1	-1	28	.	.
COc1ccc(CN(C)C[C@@H]2OCCCC[C@@H](C)Oc3ccc(NC(=O)c4ccncc4)cc3C(=O)N([C@@H](C)CO)C[C@@H]2C)cc1	.	.	4	.	.	.	.
Cc1oc2cc3oc(=O)c(CCC(=O)NCCCC(=O)O)c(C)c3cc2c1C	5	0	-1	20	14	.	.
COCCCn1c(C(=O)Nc2ccc3c(c2)OCO3)cc2c(=O)n3ccccc3nc21	-7	-1	-2	-2	4	.	.
N#Cc1nc(-c2ccc(OCc3ccc(Cl)cc3)cc2)oc1N1CCC(C(N)=O)CC1	4	1	-2	9	1	.	.
COCCn1c(-c2ccc3ccccc3c2)nc2c1c(=O)[nH]c(=O)n2CC(C)C	5	-2	3	73*	-2	98*	83*
CCOC(=O)COc1ccc2c(c1)C(=O)CC(C)(C)O2	-4	0	0	48*	20	23	6	GDH-TPI dose=2.9*
COc1ccc(NCc2cc(=O)oc3cc(NC(C)=O)ccc23)cc1	1	0	-1	73*	16	121*	88*
O=C(CNCc1ccccc1Cl)Nc1cc(S(=O)(=O)N2CCOCC2)ccc1Cl	-2	-2	0	3	3	.	.
O=C(c1ccc(C(=O)N2CCCc3ccccc32)s1)N1CCCc2ccccc21	-3	-3	-1	-2	13	.	.
COc1ccccc1NC(=O)c1coc(=O)c(Br)c1	-7	-5	0	63*	5	52*	46*
CN(C)CC(=O)Nc1ccc2c(c1)[C@H]1C[C@H](CC(=O)NC3CCCC3)O[C@H](CO)[C@H]1O2	.	.	-1	.	.	.	.
C[C@@H]1CN([C@H](C)CO)C(=O)c2cc(NC(=O)Nc3ccccc3)ccc2O[C@@H](C)CCCCO[C@@H]1CN(C)Cc1ccc(C(F)(F)F)cc1	.	.	-4	.	.	.	.
CC(C)(CNC(=O)c1cc(-c2ccc(Cl)s2)nc2ccccc12)N1CCOCC1	6	-4	1	62*	19	12	9	GDH-TPI dose=2.9*
C[C@@H]1CN([C@@H](C)CO)C(=O)Cc2cc(NS(=O)(=O)c3ccc(Cl)cc3)ccc2O[C@@H]1CN(C)Cc1ccncc1	.	.	-2	.	.	.	.
SMILES	Rv3671c inh	FadD28 binding	Mtb BioA inh	Mtb FBA inh	GDH-TPI counter-1	Mtb FBA confirm	GDH-TPI counter-2	others
Cc1ccc(C)c(S(=O)(=O)NCC(c2ccco2)N2CCc3ccccc3C2)c1 (stereo unspecified)	-7	-2	-2	74*	3	81*	74*
CNS(=O)(=O)c1ccc2c3c(cccc13)C(=O)N2	.	-1	0	56*	17	17	4	GDH-TPI dose=2.9*
CN1c2ccc(Br)cc2[C@@H]2[C@@H](CCN2C(=O)C2CCOCC2)[C@@H]1CO	.	.	13	.	.	.	.
CCCc1cc(=O)oc2c(C)c(OCc3nn[nH]n3)ccc12	5	-3	.	50*	14	3	-1
CC1OC(OCC2OC(Oc3c(-c4ccc(O)cc4)oc4cc(O)cc(O)c4c3=O)C(O)C(O)C2O)C(O)C(O)C1O (stereo unspecified)	-2	-2	0	3	16	.	.
O=C(C[C@H]1C[C@@H]2c3cc(NC(=O)Nc4ccc(C(F)(F)F)cc4)ccc3O[C@@H]2[C@@H](CO)O1)NCc1cccnc1	.	.	3	.	.	.	.
O=C(C1CCCC1)N1[C@@H](CO)[C@@H]2c3ccccc3NC[C@@H]21	.	.	-2	.	.	.	.
CCCNC(=O)c1ccc2nc(-c3ccccc3)c(-c3ccccc3)nc2c1	-4	-4	-2	31*	20	62*	41*
COc1ccc2oc(-c3ccccc3)c(C(N)=O)c2c1	-5	-1	-2	99*	21	110*	88*
Cc1ccc(-c2cc(N)n3nc(-c4ccc(C)cc4)cc3n2)cc1	3	-4	-1	27	9	.	.
COc1ccc2c(O)c(-c3c(C)cc(C)cc3C)c(=O)[nH]c2c1	-4	0	.	46*	17	-6	-7
COc1ccccc1[C@H]1C(c2cccc(C)c2)=NN(c2ccccc2)[C@@H]1CO	.	-1	2	44*	20	108*	114*
C[C@@H]1CN([C@@H](C)CO)S(=O)(=O)c2ccc(-c3ccccc3F)cc2O[C@@H]1CN(C)Cc1ccncc1	.	.	1	.	.	.	.
COc1cc2c(cc1NC(=O)Nc1cccc(C)c1)oc1ccccc12	-13	-4	-3	4	12	.	.
Cc1noc(C)c1NC(=O)Nc1ccc2c(c1)C(=O)N(C)[C@H]1CC[C@@H](CC(=O)N(C)C)O[C@@H]1CO2	.	.	-1	.	.	.	.
O=C(NN1C(=O)NC2(CCCCC2)C1=O)c1ccc(-c2ccc(Cl)cc2)o1	-9	-2	1	35*	8	157*	124*
Cc1ccc2[nH]c(=O)c(-c3noc(C(C)C)n3)cc2c1	-8	1	0	21	10	.	.
CCC(=O)Nc1ccc2c(c1)C(=O)N(C)C[C@@H](OC)[C@H](C)CN(C(=O)C1CCC1)[C@@H](C)CO2	.	.	-1	.	.	.	.
COc1cc(OC)cc(-c2oc3cccnc3c2C#CCCO)c1	-10	-19	0	42*	11	-5	-5

Screening results: PubChem BioAssay, several laboratories
